ARNT TACC3 PPI: ARNT/TACC3 interaction disruption; Q9Y6A5; AlphaScreen His-ARNT PAS-B/GST-TACC3 binding, luminescence; TACC3 fragment carries E629A point mutation; inhibition, % at 9.99 µM; actives 0.66% (n = 390,000);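 active = mean inhibition of replicates at least 50% and at least half of replicates each reaching 50%; inconclusive = half or more replicates reach 50% but mean below 50%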;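 note: 0% = complete ARNT plus TACC3 wells and 100% = ARNT alone without TACC3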
AI-2 QS mod: modulates the Vibrio harveyi AI-2 quorum sensing system | Vibrio harveyi JMH597 AI-2 luminescence/OD600 ratio, 9 h; hits give low values; strain lacks LuxN and CqsS sensors; 0 = neutral-control median | activity change, % at 7.5 µM | actives 0.4% (n = 300,000) | AID 2094; in the data active = activity change below about -75%, passing the limit was not always enough; inconclusive = no clear call, values can overlap the other calls;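 note: luminescence divided by OD600 gain over 9 h not by final OD600 alone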
aDG glyco up: increases alpha dystroglycan glycosylation. actives 0.22% (n = 360,000). Pro5-aDG cells, alpha-DG glycosylation AlphaScreen (IIH6); 0% Pro5, 100% B10-LARGE cell signal. AID 624168. activation, % at 10 µM;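 active = activation of at least 8% versus controls, or a plate z-score of at least 8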;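 note: Pro5 are CHO cells carrying HIG-tagged alpha-DG that lacks glycosylation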
SUMO Mot1 rescue: inhibitors of SUMOylation pathway: yeast Mot1-301 growth rescue; S. cerevisiae Mot1-301 growth rescue, ATP luminescence, 38.5C; percent above DMSO median, 100 means doubled; growth rescue, % at 18.8 µM; actives 1% (n = 320,000);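 active = every valid replicate shows activation above 250% relative to neutral control wells; inactive = the rest, any valid replicate at or below 250%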;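 note: OY570 slx delta 5 strain wells were the positive control but not used for scaling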
A1 inh: inhibitors of the anti-apoptotic protein A1, read as caspase activation. MEF A1-2A-BIM cells, Caspase-Glo 3/7 luminescence, 3 h; percent of clofoctol response, vehicle zero. caspase activation, % (concentration not given with the values). actives 0.066% (n = 330,000). AID 2462;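 active = over half of replicate activation scores above 10%, or exactly half above 10 with the replicate mean above 10; inconclusive = replicate mean below 10 yet half the replicates above 10; inactive = over half of replicates below 10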
Mot1 SUMO dose: yeast SUMO pathway inhibition in dose response. shares compounds with SUMO Mot1 rescue. S. cerevisiae Mot1-301 galactose growth, ATP luminescence, 24 h; -100 = growth of slx-deleted rescue strain. growth activity, percent, % at 42 µM. 2,300 tested, under 10 active;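 active = Signal drops as the depositor expects, and the fitted half-maximal dose is no more than ten times the top valid tested dose; inconclusive = Poor fit, or a flat curve whose signal drops by 30% to 70%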;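 note: more negative values mean stronger growth rescue toward the control strain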
Starred values were filed as active, the others as inactive; ? = inconclusive; / = not tested or not shown; + = active, no number. This is a sample that favours compounds with a hit; in the whole collection about 1.8% have one here.

SMILES	ARNT TACC3 PPI	AI-2 QS mod	aDG glyco up	SUMO Mot1 rescue	A1 inh	Mot1 SUMO dose
Cc1ccc(-n2[nH]c(C)c(C=NCc3ccncc3)c2=O)cc1	16.3	5.0	-0.2	-32.5	-1.2	/
CCCCC(=O)NCCc1ccc(S(N)(=O)=O)cc1	-5.5	17.2	-0.1	+	0.5	-0.3
COC(=O)c1cc(C)ccc1/C=C1/Cc2c(C)cc(C)cc2C1=O	-2.3	/	0.0	/	/	/
Cc1ccc(SCCNC(=O)CN2C(=O)c3ccccc3S2(=O)=O)cc1	22.9	-43.6	-0.1	397.8*	1.1	-0.2
Cc1cc(NC(=O)c2ccc3c(c2)C(=O)N(C(C)(C)C)C3=O)no1	-3.1	8.8	-0.5	446.7*	0.7	0.0
O=C(O)c1cccc(N2C(=O)c3ccc4c5c(ccc(c35)C2=O)C(=O)N(c2cccc(C(=O)O)c2)C4=O)c1	6.8	16.8	0.0	11.7	0.1	/
COc1ccc(S(=O)(=O)N2CCCC2CNC(=O)C(=O)NCc2ccccn2)cc1 (stereo not given)	25.2	69.0	0.4	439.8*	0.6	0.2
COc1ccc(C(=O)CSc2nnc3ccc(-c4ccccn4)nn23)cc1	1.4	17.3	0.1	745.1*	0.7	1.0
CN(C)C(=O)CNC(=O)C1CCCCC1	-2.7	11.3	0.0	+	1.6	0.1
CN1CCC(Oc2ccccc2Sc2ccccc2)CC1	-1.9	37.2	0.6	73.8	-0.2	/
O=S1(=O)C=C(Sc2nnc(-c3ccccc3)o2)c2ccccc21	/	-32.2	-0.5	916.6*	?	-1.8
Cc1ccc(-n2c(O)c(C=Nc3ccccc3-c3n[nH]c(=S)[nH]c3=O)c3ccccc3c2=O)cc1C	0.9	46.2	-0.8	/	/	/
CC(C)c1ccc(NC(=O)COC(=O)/C=C/c2cccc(Br)c2)cc1	-0.8	8.7	0.0	-1.7	-0.1	/
CCOC(=O)c1cnn(-c2sc(C(=O)OCC)c(C)c2C(=O)OCC)c1N	2.5	8.7	-0.3	-7.5	-0.4	/
O=C(c1ccc(F)cc1)N1CCCCN2[C@H](CO)[C@@H](c3ccc(/C=C/c4ccccc4)cc3)[C@@H]2C1	-5.7	/	/	/	/	/
COC(=O)c1sc(SC)c(S(=O)(=O)C(C)C)c1N/N=C(\C#N)C(=O)c1ccccc1	1.8	11.7	0.0	-15.1	-0.5	/
O=C(Nc1nnc(C2=COCCO2)o1)c1ccc(Cc2ccccc2)cc1	4.0	16.3	-0.2	0.8	-0.5	/
CC1(C)CC(=O)C2=C(C1)OC(N)=C(C#N)C21C(=O)N(CN2CCOCC2)c2ccccc21 (stereo not given)	/	4.9	0.0	456.8*	0.3	0.3
COC(=O)C1=CN(c2ccc3c(c2)OCO3)C(N)=C(C#N)C1c1ccc(-c2ccccc2)cc1 (stereo not given)	/	/	-0.2	/	/	/
CCN(CC)c1ncnc2ccc(Br)cc12	0.6	-5.1	0.4	410.2*	0.2	-0.5
CC1CCN(c2nc3c(c(=O)n(C)c(=O)n3C)n2CCSc2nc3ccccc3o2)CC1	/	13.5	/	/	/	/
Cc1ccc2nc(N(CCCN(C)C)C(=O)c3ccc(S(=O)(=O)N4CCc5ccccc5C4)cc3)sc2c1	11.1	1.9	0.8	-27.9	3.9	/
C/C(=N\N=C(c1ccccc1)c1ccccc1)c1ccco1	10.7	0.0	-0.1	576.4*	0.6	-0.1
COc1ccc(NC(=O)C2CCCN(C(=O)Nc3cccc(OC)c3)C2)cc1 (stereo not given)	-10.9	34.7	-0.1	380.9*	-0.9	0.0
O=C1CCCCN1CC(=O)N1CCCC(N2CCN(c3ccccc3F)CC2)C1 (stereo not given)	-1.1	21.9	0.5	-13.3	0.5	/
SMILES	ARNT TACC3 PPI	AI-2 QS mod	aDG glyco up	SUMO Mot1 rescue	A1 inh	Mot1 SUMO dose
CCOC(=O)N1CCC(Nc2nc3ccccc3n3nnnc23)CC1	0.1	4.7	0.1	889.3*	0.7	0.3
Cc1cc(F)ccc1S(=O)(=O)Nc1ccccc1C(=O)Nc1ccc2[nH]c(=O)[nH]c2c1	26.5	8.8	1.5	369.9*	0.1	0.4
COc1cccc(NC(=O)CSc2nc(C)cs2)c1	-10.7	14.7	0.3	-9.9	0.3	/
CN(CC(=O)NCC(=O)Nc1ccc(F)cc1)CC(=O)Nc1ccc(Cl)c(C(F)(F)F)c1	-6.9	/	-0.1	/	/	/
CC[n+]1c(/C=C(\C)SC)sc2ccccc21	6.3	-0.8	0.4	539.9*	-0.8	-0.5
Cc1ccc(S(=O)(=O)Nc2ccc3[nH]c(=O)[nH]c3c2)c(C)c1	-2.0	-6.6	-0.3	-6.1	0.1	/

Source: PubChem BioAssay
